# Measured values published in PubChem BioAssay AID504845 (National Center for Advancing Translational Sciences (NCATS), 2011).
# Several values for one entry are separate records, joined by “and”; a condition that tells them apart may be missing. Identical values can stand only once. The campaign covered roughly 390,000 compounds. About 150 (0.038%) were called active. About 3% were inconclusive and are not listed. The call rests on the fitted dose curve; in most records, active means well fitted inhibition curve with a large enough effect; inconclusive means small, poorly fitted or top-dose-only effect; inactive means no such curve, though single readings can be large or run the other way. The entries come from a sample that favours actives as a whole. Where a structure was tested more than once in an assay, its records may differ in their call.
# Target: Regulator of G-protein signaling 4 (Homo sapiens) (UniProt P49798)
# Assay: Inhibitors of Regulator of G Protein Signaling (RGS) 4: qHTS; further: nearly all actives have a fitted effect of over 75% in size
# Conditions: Transcreener GDP fluorescence polarization, RGS4-accelerated GTP hydrolysis; series mostly up to 114 µM; activity change, negative = inhibition: at the top concentration
# Method in brief: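 MLSMR compounds (23 nl, pin-transferred) preincubated 10 min at room temperature with a 500nM (2x) first reagent, then RGS4 at 900nM (2x) plus Transcreener GDP mix added; fluorescence polarization (620/688 nm) read before and after 90 min at 30 °C.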
# On the % scale 0 is the no-effect control and ±100 the full control effect; potency means the concentration at half of the fitted maximal effect.
# Regulator of G-protein signaling 4 (Homo sapiens), sequence (P49798 whole entry, looked up): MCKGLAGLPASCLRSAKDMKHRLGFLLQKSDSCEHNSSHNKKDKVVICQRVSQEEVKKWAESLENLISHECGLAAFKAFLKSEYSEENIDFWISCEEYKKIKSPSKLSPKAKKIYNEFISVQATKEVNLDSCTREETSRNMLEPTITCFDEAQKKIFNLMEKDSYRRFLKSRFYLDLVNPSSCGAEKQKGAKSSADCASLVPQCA
Compound,"activity change, negative = inhibition",Potency
CCc1cc2c(cc3c(=O)n(CC(=O)NCc4cccc(Cl)c4)nc(CC)n32)s1,19.3% (inactive),
CCCSc1ncc(Cl)c(C(=O)Nc2sc3c(c2C(=O)NCCOC)CCCC3)n1,20.4% (inactive),
O=C(c1ccc(F)cc1)C1CCN(CCCCc2ccccc2)CC1,80.5% [at 56.9 µM] (inactive),
COc1cccc(N=C2SC(C(=O)Nc3cccc(Cl)c3)CC(=O)N2C)c1 (stereo not given),13.4% (inactive),
CCN(CC)CCNC(=O)c1cc2c(=O)oc3ccc(C)cc3c2s1,-2.06% (inactive),
COc1ccc(C2CC(O)(c3ccccc3)Oc3cc(C)cc(C)c32)cc1 (stereo not given),-13.5% (inactive),
O=C1CC(c2ccccc2)CC2=C1C(c1ccco1)n1nc(C(F)(F)F)nc1N2 (stereo not given),12.1% (inactive),
Cc1c(CCNC(=O)c2ccc(C(F)(F)F)cc2)sc2nc(-c3ccc(F)cc3)nn12,-4.84% (inactive),
CC[C@@H]1Cc2cc(O)ccc2C2=C1c1ccc(O)cc1C[C@H]2CC,,inactive and 23.8 µM (active)
Cc1ccc(Cl)cc1N1CCN(S(=O)(=O)c2cc3[nH]c(=O)c(=O)[nH]c3cc2C)CC1,-20% (inactive),
O=S(=O)(NCC(c1ccccc1)N1CCc2ccccc21)c1ccccc1 (stereo not given),-21.4% (inactive),
Cc1ccc2nc(/C(C#N)=C/c3ccc(-c4ccc(C(=O)OC(C)C)cc4)o3)[nH]c2c1,2.62% (inactive),
CC(C)[C@H]1CC[C@@H](C)C[C@H]1O,-127% [at 56.9 µM] (inactive),
Cc1ccccc1CSc1nc2c([nH]c3ccccc32)c(=O)n1C,4.27% (inactive),
O=C(CSc1nccn1-c1ccc(F)cc1)Nc1cccc2ccccc12,-5.41% (inactive),
CCOC(=O)c1c(C)[nH]c(CCC(=O)NCCCN2CCN(c3cccc(Cl)c3)CC2)c1C,-21.8% (inactive),
CCN(CC)CCNC(=O)CN1N=C(c2ccc(OC)cc2)CCC1=O,-1.33% (inactive),
Cn1c(=O)c2c(nc(SCC(=O)Nc3ccc(F)cc3)n2Cc2ccccc2)n(C)c1=O,-15.8% (inactive),
O=C(Nc1c(C(=O)N2CCN(c3ccc(F)cc3)CC2)oc2ccccc12)c1ccco1,12.6% (inactive),
CCn1c(CN2CCC(C)CC2)nc2cc(NC(=O)c3ccccc3[N+](=O)[O-])ccc21,-7.66% (inactive),
CSc1nc(Nc2ccc(F)cc2)cc(-c2ccccc2)n1,5.75% (inactive),
C=Cc1ccc(Cn2c(C(=O)O)c(CNC3CCCC3)c3ccc(C)cc32)cc1,8.65% (inactive),
Cn1c(C(=O)N2CCC(C(=O)N3CCN(c4ccccc4)CC3)CC2)cc2sccc21,8.86% (inactive),
COCCNS(=O)(=O)c1cc(-c2nn3c(C)nnc3c3ccccc23)ccc1C,-16.3% (inactive),
COc1ccc(OC)c(-n2nnc(-c3nc(-c4cc(OC)c(OC)c(OC)c4)no3)c2C)c1,-26.9% (inactive),

Compound,"activity change, negative = inhibition",Potency
Oc1ccc(Cl)cc1C1C=C(c2ccc3c(c2)OCO3)NC(c2ccc(F)c(Br)c2)N1 (stereo not given),-52.5% (inactive),
O=S(=O)(c1cccc(C(F)(F)F)c1)N1CCN(c2nc(-c3cccs3)nc3ccccc23)CC1,-10.2% (inactive),
O=[N+]([O-])c1ccc(S(=O)(=O)N2CCN(c3nc(-c4ccccc4)nc4ccccc34)CC2)cc1,9.46% (inactive),
COc1ccc2ncc3c(-c4ccc(C)c(C)c4)nn(CC(=O)NC4CCCC4)c3c2c1,26.8% (inactive),
CC1CC2C3CCC4=CC(=O)C=C[C@]4(C)[C@@]3(F)[C@@H](O)C[C@]2(C)[C@@]1(O)C(=O)CO (stereo not given in full),13.2% [at 56.9 µM] (inactive),
Cc1ccc(Nc2nnc(-c3ccc(C)c(S(=O)(=O)N4CCCCC4)c3)c3ccccc23)cc1,-9.78% (inactive),
CN1C(=O)c2[nH]nc(-c3ccc(F)cc3)c2C1c1ccccn1 (stereo not given),0.713% (inactive),
NC(=O)CSc1nc2c(oc3ccccc32)c(=O)n1Cc1ccccc1,-46.5% (inactive),
C#CCCCCCCCCCCCCCCCC(=O)O,"-583% [at 56.9 µM, above what the read-out allows, likely interference] (inactive)",
Cc1cc(C)cc(NC(=O)c2cnc3sc(N4CCCC4)nn3c2=O)c1,-12.1% (inactive),
COc1cccc(CNCCSc2nnnn2C)c1OCc1ccccc1Cl,-5.25% (inactive),
CC(C)c1ccc2oc(-c3cc(NC(=O)c4cccs4)ccc3Cl)nc2c1,-15% (inactive),
CC(C)(C)c1ccc(C(=O)N2CCC(c3nc(-c4ccc(S(=O)(=O)N5CCCC5)cc4)no3)CC2)cc1,7.58% (inactive),
COc1ccc(CNC(=O)Cn2nnc(-c3ccccc3F)n2)cc1,-28.6% (inactive),
COC(=O)c1ccccc1NC(=O)Cn1c(=O)n(-c2cccc(C(F)(F)F)c2)c(=O)c2c(C)c(C)sc21,21.6% (inactive),
COc1ccc(CC(=O)NCCc2sc3nc(-c4ccc(OC)cc4)nn3c2C)cc1,23.7% (inactive),
CCN(C(=O)Cn1c(=O)nc(-c2ccccc2)c2cc(Cl)ccc21)c1cccc(C)c1,-11.5% (inactive),
COc1ccc(CCn2c3c(c(=O)[nH]c2=S)CN(C(C)C)CN3)cc1OC,-5.94% (inactive),
C=CCCN(C(Cc1ccccc1)C(=O)OC)S(=O)(=O)c1cc(Br)ccc1Br (stereo not given),-0.629% (inactive),
Cc1ccc(-c2onc(C)c2C)cc1S(=O)(=O)Nc1ccccn1,-2.85% (inactive),
O=C1C2C(c3ccccc3)CC=CC2C(c2ccoc2)N1Cc1ccccc1 (stereo not given),-10.6% (inactive),
COc1ccc(C2Nc3ccc(NC(=O)COC(C)=O)cc3C(=O)N2Cc2ccccc2)cc1COc1ccc(NC(C)=O)cc1 (stereo not given),0.54% (inactive),
Cc1ccc(CCNC(=O)C2CCN(c3nnc(-n4cccc4CNc4ccc(C)cc4)s3)CC2)cc1,29.4% (inactive),
CSc1ccccc1N1CCN(CCCCCC(=O)NC2CCCc3ccccc32)CC1 (stereo not given),17.9% [at 56.9 µM] (inactive),
Cc1cc2c(cc3c(SCc4cccc(Cl)c4)nnc(C)n32)o1,4.36% (inactive),
